Data reported in publication PMC4336329 (PLoS ONE, 2015).
About 14,000 (4.5%) of roughly 310,000 compounds showed an effect of 50% or more. Effects have a minus sign here. Shown is part of a subset that was picked to be rich in strong results.

target: human ether-à-go-go-related gene (hERG) potassium channel (human, UniProt Q12809); test: primary screen, population patch clamp on CHO cells stably expressing hERG; higher = less effect of the substance
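Also: peak tail current of the secondary pulse compared with the same well before compound.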

Chain of human ether-à-go-go-related gene (hERG) potassium channel (Q12809 whole entry, looked up): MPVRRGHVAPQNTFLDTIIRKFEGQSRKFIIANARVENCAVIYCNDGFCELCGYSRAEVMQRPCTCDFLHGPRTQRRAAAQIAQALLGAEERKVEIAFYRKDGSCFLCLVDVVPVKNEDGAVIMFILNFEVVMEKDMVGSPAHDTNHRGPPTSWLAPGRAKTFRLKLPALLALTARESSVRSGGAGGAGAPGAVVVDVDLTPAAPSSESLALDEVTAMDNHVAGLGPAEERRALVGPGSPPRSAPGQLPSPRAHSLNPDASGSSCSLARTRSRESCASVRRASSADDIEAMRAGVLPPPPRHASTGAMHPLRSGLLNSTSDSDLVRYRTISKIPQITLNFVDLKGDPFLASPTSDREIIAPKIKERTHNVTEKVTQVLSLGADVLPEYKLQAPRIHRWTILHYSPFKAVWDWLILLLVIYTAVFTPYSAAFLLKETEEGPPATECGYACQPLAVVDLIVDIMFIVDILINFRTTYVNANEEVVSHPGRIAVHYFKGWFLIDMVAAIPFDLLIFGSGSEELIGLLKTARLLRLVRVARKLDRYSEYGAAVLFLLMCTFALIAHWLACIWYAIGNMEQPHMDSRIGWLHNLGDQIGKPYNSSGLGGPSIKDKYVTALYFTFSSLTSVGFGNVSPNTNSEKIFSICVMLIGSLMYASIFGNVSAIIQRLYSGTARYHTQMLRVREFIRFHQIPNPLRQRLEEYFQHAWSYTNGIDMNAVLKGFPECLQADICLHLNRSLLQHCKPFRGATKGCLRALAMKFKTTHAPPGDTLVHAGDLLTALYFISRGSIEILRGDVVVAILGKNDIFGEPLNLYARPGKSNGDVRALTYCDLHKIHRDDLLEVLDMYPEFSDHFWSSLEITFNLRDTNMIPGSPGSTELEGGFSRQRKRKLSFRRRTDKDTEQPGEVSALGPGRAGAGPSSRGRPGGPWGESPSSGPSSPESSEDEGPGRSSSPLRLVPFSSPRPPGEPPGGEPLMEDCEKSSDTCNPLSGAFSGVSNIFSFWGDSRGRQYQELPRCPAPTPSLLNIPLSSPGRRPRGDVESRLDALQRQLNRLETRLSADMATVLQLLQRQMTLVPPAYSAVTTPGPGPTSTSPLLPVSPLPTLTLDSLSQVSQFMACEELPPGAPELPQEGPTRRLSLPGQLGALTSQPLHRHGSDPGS

In order of rising “hERG current change (%, negative = inhibition) at 10uM” value:
1. Br.CC(C)(C)c1ccc(CN2C3=NCCCN3c3ccccc32)cc1  -77.6%
2. Br.CC(C)(C)C(=O)CN1C2=NCCCN2c2ccccc21  -75.8%
3. Cc1ccc(C(=O)N/C(=C/c2ccc(-c3ccc([N+](=O)[O-])cc3)o2)C(=O)NCCCN(C)C)cc1  -73.7%
4. CN(C)CCCNC(=O)/C(=C/c1ccc(-c2ccc([N+](=O)[O-])cc2)o1)NC(=O)c1ccccc1  -73.6%
5. Cc1ccc(CN2C3=NCCN3c3ccccc32)cc1.Cl  -68.3%
6. CCOc1ccc(C(=O)CN2CCN(S(=O)(=O)c3ccc(F)cc3)CC2)cc1  -63%
7. CCOc1ccc(C(=O)CN2CCN(S(=O)(=O)c3ccc(OC)cc3)CC2)cc1  -61.7%
8. Cc1ccc(CN2C3=NCCCN3c3ccccc32)cc1.Cl  -61.2%
9. CCOC(=O)COc1ccc(S(=O)(=O)N2CCN(c3ccc(F)cc3)CC2)cc1  -60%
10. Cc1cccc(CN2C3=NCCCN3c3ccccc32)c1.Cl  -57.4%
11. CCOc1ccc(N(C(=O)c2ccc(S(=O)(=O)N3CCCC3)cc2)C2C=CS(=O)(=O)C2)cc1 (centres unmarked)  -51.9%
12. CCOc1ccc(CN2CCN(S(=O)(=O)c3ccc(NC(C)=O)cc3)CC2)cc1.O=C(O)C(=O)O  -50.4%
13. CC(C)CCn1c(CN(C)Cc2ccccc2)nc2c1c(=O)n(C)c(=O)n2C  -43.9%
14. CCOc1ccc(C(=O)CN2CCN(S(=O)(=O)c3ccc(Cl)cc3)CC2)cc1  -40.2%
15. CCOC(=O)COc1ccc(S(=O)(=O)N2CCN(c3ccccc3)CC2)cc1  -39%
16. CCOc1ccc(CN2CCN(S(=O)(=O)c3ccc(NC(C)=O)cc3)CC2)cc1OC.O=C(O)C(=O)O  -35.4%
17. Cc1ccc(N(C(=O)c2ccc(S(=O)(=O)N3CCCC3)cc2)C2C=CS(=O)(=O)C2)cc1 (centres unmarked)  -32.9%
18. Br.CC(C)(C)C(=O)CN1C2=NCCN2c2ccccc21  -32.1%
19. COc1ccc(N(C(=O)c2ccc(S(=O)(=O)N3CCCC3)cc2)C2C=CS(=O)(=O)C2)cc1 (centres unmarked)  -31.9%
20. COc1ccc(CN2CCN(S(=O)(=O)c3ccc(NC(C)=O)cc3)CC2)cc1.O=C(O)C(=O)O  -29.4%
21. CCOc1ccc(NC(=O)CCN2CCN(S(=O)(=O)c3ccc(OC)cc3)CC2)cc1  -28.8%
22. Cc1ccc(C(=O)N/C(=C\c2ccc(-c3ccc([N+](=O)[O-])cc3)o2)C(=O)NC2CCS(=O)(=O)C2)cc1 (centres unmarked)  -28.2%
23. CCCCC(=O)N/N=C/c1ccc(-c2ccc([N+](=O)[O-])cc2)o1  -21.9%
24. O=C(NCc1ccccn1)c1cccc(NS(=O)(=O)c2ccc(Br)cc2)c1  -19.8%
25. COc1ccc(CN=C2NC(=O)CC(C(=O)Nc3cc(C)cc(C)c3)S2)cc1 (centres unmarked)  -18.4%
26. CCOc1ccc(NC(=O)CCN2CCN(S(=O)(=O)c3ccc(F)cc3)CC2)cc1  -16.5%
27. CCOc1ccc(C(C(=O)NC2CCCCC2)N(C(=O)Cc2cccs2)c2ccc(-n3cnnn3)c(OC)c2)cc1 (centres unmarked)  -15.7%
28. Br.C=CCN1C2=NCCCN2c2ccccc21  -13.9%
29. COc1ccc(N(C(C)C(=O)NCCSCc2cccc(Cl)c2)S(C)(=O)=O)cc1 (centres unmarked)  -13.3%
30. Cc1cc(C)nc(SCC(=O)Nc2ncc3c(n2)CC(C)(C)CC3=O)n1  -13.1%
31. NCc1cccc(-n2cccn2)c1.O=C(O)CC(=O)O  -8.09%
32. O=C(NCCS(=O)(=O)N1CCN(c2ccccc2F)CC1)c1ccc(Br)o1  -6.39%
33. Cc1ccc(CN2C3=NC(=O)CN3c3ccccc32)cc1  -5.41%
34. COc1ccc(OC)c(NC(=O)CCCN2C(=O)C3C4C=CC(C4)C3C2=O)c1 (centres unmarked)  -3.43%
35. Cn1ccs/c1=N\C(=O)Nc1cccc(Cl)c1  0.433%
36. CCOc1ccc(S(=O)(=O)N2CCN(S(=O)(=O)c3ccc(C(C)=O)cc3)CC2)cc1  0.493%
37. CCOC(=O)COc1ccc(S(=O)(=O)N2CCN(c3ccc(OC)cc3)CC2)cc1  0.759%
38. CCN1C2=NCCCN2c2ccccc21.Cl  1.64%
39. N#C/C(=C/c1ccncc1)c1nc2ccccc2s1  2.23%
40. O=C(O)COCC(=O)NCc1csc2ccccc12  2.75%
41. CCOC(=O)c1ccc(NC(=O)N2CCCCC2)cc1  3.33%
42. CCOC(=O)c1[nH]c(C)c(/C(O)=C2\C(=O)C(=O)N(CCCN(C)C)C2c2cccnc2)c1C (centres unmarked)  4.27%
43. c1ccc(-n2nnnc2SCc2ccccn2)cc1  7.26%
44. NC1=NC(=O)/C(=C\c2cccs2)S1  8.6%
45. Cc1ccc(S(=O)(=O)N(C)CC(=O)NCCCn2ccnc2)cc1  9.92%
46. COc1ccc(S(=O)(=O)Nc2ccccc2C(N)=O)cc1OC  10.1%
47. CCC(C)c1ccccc1NC(=O)C(C)N(C)Cc1cccc(OC)c1.O=C(O)C(=O)O (centres unmarked)  11.8%
48. CCOc1cccc(C=NCCc2ccc(OC)c(OC)c2)c1O  12.4%
49. O=C(NCC1CCCO1)c1ccc(Cl)c(S(=O)(=O)N2CCOCC2)c1 (centres unmarked)  12.7%
50. COC(=O)Cc1ccc(NC(=S)NCCO)cc1  17.6%
51. O=C(NCc1cc([N+](=O)[O-])ccc1O)c1cccc(NS(=O)(=O)c2ccccc2)c1  18.3%
52. CCc1ccccc1NC(=O)CC1SCCNC1=O (centres unmarked)  26.3%
53. Cc1c(NC(=S)Nc2ccccc2)c(=O)n(-c2ccccc2)n1C  32.9%
